In PubChem BioAssay (NCI):
About 83,000 compounds went through this panel and 20% of them were active in at least one assay; those are over-represented in the sample as a whole.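 Note: values are percent growth. 100 is the growth of untreated cells, values between 100 and 0 indicate rising inhibition; between -100 and 0 indicates cell death.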 The source made the active and inactive calls. Rule for the calls: active = growth percent below 10; inactive = the rest.

Key:
Test in all cases: NCI-60 one-dose screen, 48 h (100 = growth as untreated, 0 = no growth, -100 = all killed)
[1] = system: SK-MEL-2 melanoma; conditions: 10 µM unless noted
[2] = system: EKVX NSCLC; conditions: 10 µM unless noted
[3] = system: SN12C renal; conditions: 10 µM unless noted
[4] = system: UO-31 renal; conditions: 10 µM unless noted
[5] = system: TK-10 renal; conditions: 10 µM unless noted
[6] = system: ACHN renal; conditions: 10 µM unless noted
[7] = system: CAKI-1 renal; conditions: 10 µM unless noted
[8] = system: A498 renal; conditions: 10 µM
[9] = system: HL-60(TB) leukemia; conditions: 10 µM unless noted
[10] = system: CCRF-CEM leukemia; conditions: 10 µM unless noted
[11] = system: MOLT-4 leukemia; conditions: 10 µM unless noted
[12] = system: SR leukemia; conditions: 10 µM unless noted
[13] = system: RPMI-8226 leukemia; conditions: 10 µM unless noted
[14] = system: OVCAR-8 ovarian; conditions: 10 µM unless noted
[15] = system: OVCAR-5 ovarian; conditions: 10 µM unless noted
[16] = system: OVCAR-4 ovarian; conditions: 10 µM unless noted
[17] = system: SK-OV-3 ovarian; conditions: 10 µM unless noted
[18] = system: IGROV1 ovarian; conditions: 10 µM unless noted
[19] = system: OVCAR-3 ovarian; conditions: 10 µM unless noted
[20] = system: HS 578T breast; conditions: 10 µM unless noted

Measured: growth

CC[C@]12C=CCN3CC[C@]4(C(=C(C(=O)OC)C1)Nc1cc(OC)c(OC(C)=O)cc14)[C@@H]32
active: [3] 8.6% | [8] -7.74% | [9] -8.44% | [10] 0.65% | [11] 9.7% | [12] 7.64% | [13] 7.27% | [14] 5.97% | [17] 2.29%
inactive: [1] 41.5% | [2] 55.6% | [4] 28.6% | [5] 21.4% | [6] 21.4% | [7] 21% | [15] 43% | [16] 38.6% | [18] 26.3% | [19] 14.1%

CCCCCCCCCCCCCCCCCC1OC[C@@H](COC(=O)O[C@@H](C(=O)O[C@H]2C[C@@]3(O)[C@@H](OC(=O)c4ccccc4)[C@@H]4[C@]5(OC(C)=O)CO[C@@H]5C[C@H](O)[C@@]4(C)C(=O)[C@H](OC(C)=O)C(=C2C)C3(C)C)[C@@H](NC(=O)c2ccccc2)c2ccccc2)O1 (some centres not stated)
inactive: [1] 82.9% | [2] 96.9% | [3] 72% | [4] 93.5% | [5] 108% | [6] 92.4% | [7] 89.3% | [8] 70.9% | [9] 35.8% | [10] 59.2% | [11] 58.7% | [12] 47.8% | [13] 15.2% | [14] 64.8% | [15] 53.9% | [16] 80.8% | [17] 57.9% | [18] 50.4% | [19] 29.2% | [20] 57.3%

Cc1cc(N(CCCl)CCCl)ccc1/C=N\NC(=O)c1ccncc1
inactive: [1] 120% | [2] 94.3% | [3] 64.5% | [4] 82.5% | [5] 93.1% | [6] 73.9% | [7] 33.2% | [9] 53.4% | [10] 68.2% | [11] 58.8% | [12] 47.9% | [13] 90.6% | [14] 61.9% | [15] 54.5% | [16] 89.1% | [17] 95.4% | [18] 87% | [19] 90.8%
active: [8] -94.9%

ClCCN(CCCl)c1nc(Cl)c(C2CC(c3ccccc3)=NN2c2cc(Cl)cc(Cl)c2)s1 (configuration not stated)
inactive: [1] 103% | [2] 101% | [3] 95.2% | [4] 89.6% | [5] 109% | [6] 96.1% | [7] 83.4% | [8] 116% | [9] 105% | [10] 102% | [11] 101% | [12] 112% | [13] 108% | [14] 100% | [15] 102% | [16] 96.9% | [17] 105% | [18] 101% | [19] 103% | [20] 102%

CC1CCCC(C[N+](C)(C)C)C1=O (configuration not stated)
inactive: [1] 117% | [2] 110% | [3] 92.5% | [4] 73.5% | [5] 106% | [6] 97.5% | [7] 103% | [8] 101% | [9] 104% | [10] 95.2% | [11] 75.7% | [12] 86.8% | [13] 105% | [14] 108% | [15] 104% | [16] 93.1% | [17] 110% | [18] 92.3% | [19] 121% | [20] 111%

O=Cc1cn(Cc2ccc(Cl)cc2)c2ccccc12
active: [5] 0.213% | [7] -20.8% | [8] -89.8% | [15] -36.7% | [18] 6.46%
inactive: [1] 82.7% | [2] 88.9% | [3] 89.6% | [4] 61.4% | [6] 91.6% | [9] 97.7% | [10] 89.6% | [11] 90.1% | [12] 80.9% | [13] 77.1% | [14] 90.1% | [16] 57.5% | [17] 31.1% | [19] 63.8% | [20] 83.9%

OCc1ccc2c(c1)OCO2
inactive: [1] 99.5% | [2] 96.3% | [3] 101% | [4] 88% | [5] 91.7% | [6] 104% | [7] 93.2% | [8] 111% | [9] 96.1% | [10] 102% | [11] 91.9% | [12] 95.5% | [13] 102% | [14] 95.7% | [15] 97% | [16] 101% | [17] 95.6% | [18] 106% | [19] 107% | [20] 97.1%

COc1cc(C=Nc2cccc(Br)c2)ccc1N(CCCl)CCCl
active: [7] 5.9%
inactive: [1] 91.2% | [2] 120% | [3] 84.5% | [4] 69.1% | [5] 92.9% | [6] 18.2% | [8] 120% | [9] 71.2% | [10] 63.5% | [11] 64.2% | [12] 44.1% | [13] 86.2% | [14] 81.6% | [15] 85.6% | [16] 93.6% | [17] 71.3% | [18] 96.3% | [19] 80.8% | [20] 150%

O=C(CCCCCNC1=CC(=O)c2ccccc2C1=O)NCCC[Te]c1ccccc1
active: [1] 8.28% | [2] -31.9% | [3] -8.47% | [5] -14.8% | [6] -71.2% | [7] -55.8% | [8] -57.7% | [10] -15.3% | [14] 8.94% | [15] -37% | [16] -44.8% | [17] -39.6% | [18] -24% | [19] -43.8% | [20] -9.34%
inactive: [4] 16.9% | [9] 28.1% | [11] 29.7% | [12] 38.3% | [13] 10.5%

C/C(CC(C)(C)N1CC1)=N\NC(=O)Nc1cccc2ccccc12
inactive: [1] 72.9% | [2] 78.5% | [3] 63.3% | [4] 57.9% | [5] 61.3% | [6] 42.3% | [7] 28.9% | [8] 59.3% | [9] 77.6% | [10] 82.3% | [11] 12.2% | [12] 20.9% | [13] 72.7% | [14] 44.1% | [15] 100% | [16] 55.8% | [17] 79.3% | [18] 38.8% | [19] 48.3% | [20] 79.8%

Cc1cc(C)cc(Nc2nc3c(s2)CC[C@@]2(C)C3=CC[C@@H]3[C@@H]2CC[C@]2(C)C(=O)CC[C@@H]32)c1
inactive: [1] 54.9% | [2] 89.4% | [3] 54.2% | [4] 59.4% | [5] 77.6% | [6] 63.4% | [7] 47.4% | [8] 78% | [9] 57.6% | [11] 10.3% | [12] 12.5% | [14] 50.4% | [15] 93.3% | [16] 70% | [17] 79.8% | [18] 85.2% | [19] 23.8% | [20] 58.3%
active: [10] 3.37% | [13] 4.21%

COC1CC2c3ccccc3C1C(C)=[N+]2C (configuration not stated)
inactive: [1] 91.8% | [2] 97.4% | [3] 94.1% | [4] 94% | [5] 98.8% | [6] 99.3% | [7] 69.3% | [8] 80.8% | [9] 113% | [10] 76.7% | [11] 101% | [12] 105% | [13] 75.3% | [14] 96.6% | [15] 93.8% | [16] 83.7% | [17] 105% | [18] 92.5% | [19] 102% | [20] 105%

CCCCCCCCOC(=O)CCN1CC1
inactive: [1] 119% | [2] 99% | [3] 106% | [4] 92.8% | [5] 127% | [6] 103% | [7] 98.4% | [8] 84.2% | [9] 149% | [10] 110% | [11] 103% | [12] 101% | [13] 103% | [14] 102% | [15] 104% | [16] 115% | [17] 109% | [18] 115% | [19] 108% | [20] 99.6%

C#C[C@]1(OC(=O)CCCCCC)CC[C@H]2[C@@H]3CCC4=CC(=O)CC[C@@H]4[C@H]3CC[C@@]21C
inactive: [1] 55.1% | [2] 55.6% | [3] 47.3% | [4] 54.7% | [5] 54.7% | [6] 54.2% | [7] 56.1% | [8] 80.5% | [10] 41.2% | [11] 26.1% | [12] 17.5% | [14] 51.9% | [15] 65.4% | [16] 53.6% | [17] 55.1% | [18] 42.5% | [19] 73%
active: [9] 4.53% | [13] 1.02%
